Hits are enriched below; roughly 0.38% of the tested compounds scored in any of these assays.
Rab7 wt GTP bind – modulators of GTP binding to Rab7, primary screen, biochemical, wildtype, multiplex bead flow cytometry. GST-Rab7 beads, fluorescent GTP binding; actives lie on both sides; untreated = 100%, excess cold GTP = 0%. GTP binding activity (percent of control), % at 10 µM. actives 0.055% (n = 190,000). AID 758, 2007;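 active = fluorescent GTP binding to Rab7 beads changed by at least 20 points from the 100% baseline, either direction, mostly lower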;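 also: median green fluorescence of bound Bodipy-FL-GTP per Rab7 bead population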
Cdc42 wt GTP – modulators of GTP binding to wildtype Cdc42, primary screen, biochemical, multiplex bead flow cytometry, Bodipy-GTP; actives 0.2% (n = 190,000); GST-Cdc42 beads; actives lie on both sides; percent activity (GTP binding), % at 10 µM; AID 761, 2007;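 active = percent activity GTP binding at least 20 points away from the 100% baseline, either down as inhibitor or up as activator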;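 also: median bead fluorescence of bound Bodipy-FL-GTP at 100 nM; below 100% means less GTP binding so inhibitor and above means activator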
Target sequence (P60953 whole entry, looked up): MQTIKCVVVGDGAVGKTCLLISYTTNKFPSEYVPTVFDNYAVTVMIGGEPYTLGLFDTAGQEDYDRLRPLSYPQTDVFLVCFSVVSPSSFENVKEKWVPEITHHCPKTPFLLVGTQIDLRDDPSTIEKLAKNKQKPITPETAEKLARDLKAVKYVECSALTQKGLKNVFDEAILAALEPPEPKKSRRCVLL
Rac1 wt modul – wildtype Rac1 GTP binding modulators, primary screen, biochemical, GST-Rac1 beads, flow cytometry, multiplex. Ras-related C3 botulinum toxin substrate 1 (Homo sapiens), P63000. fluorescent GTP binding; actives lie on both sides; 0 = cold GTP competed, 100 = untreated. GTP binding activity (% of control), % at 10 µM. actives 0.27% (n = 190,000);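 active = GTP binding activity at least 20 points away from the 100% control level, either lower or higher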
Rab2 wt GTP – modulators of GTP binding to Rab2A wildtype, primary screen, biochemical, dog, bead-based flow cytometry, multiplex; GTP binding activity, % at 10 µM; actives 0.19% (n = 190,000); Ras-related protein Rab-2A (Canis lupus familiaris), P61105; GST-Rab2 wt beads, Bodipy-GTP binding;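 active = GTP binding activity at least 20 points away from 100%, either lowered or raised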
Rac1 act GTP bind – GTP binding modulators of activated mutant Rac1, primary screen, biochemical, bead-based flow cytometry, multiplex, fluorescent GTP. GST-Rac1 activated beads; actives lie on both sides; 100% means binding = to untreated wells. actives 0.11% (n = 190,000). percent activity (GTP binding), % at 10 µM. Ras-related C3 botulinum toxin substrate 1 (Homo sapiens), P63000. AID 764, 2007;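 active = GTP binding at least 20 percentage points away from the 100% baseline, in either direction, so actives lie on both sides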
HRas wt GTP – modulators of GTP binding to HRas wildtype, primary screen, biochemical, bead-based flow cytometry, multiplex; GTPase HRas (Homo sapiens), P01112; GST-Ras wt beads, Bodipy-FL-GTP binding; actives lie on both sides; GTP binding activity, % at 10 µM; actives 0.14% (n = 190,000); AID 759, 2007;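 active = GTP binding activity at least 20% away from the 100% baseline, either lowered as inhibitor or raised as activator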
Each line names hits and unclear results; the compound was inactive in the other large screens; [ ] = dose if it differs, or a comment.

Cc1sc(-n2c(C)cc(C=C3C(=O)NC(=O)NC3=O)c2C)c(C#N)c1C	Rac1 wt modul 79, Rac1 act GTP bind 78
CNC(C(=O)c1ccccc1)C(OC(C)C)c1ccc(Cl)cc1 (centres undefined)	none
O=c1[nH]c(=S)[nH]c(O)c1N=Nc1ccc(S(=O)(=O)N2CCc3ccccc32)cc1	Rac1 wt modul 120.0[activator]
Cc1cc(/C=C2\C(=O)NC(=O)N(c3ccc(Cl)cc3)C2=O)c(C)n1-c1sc2c(c1C#N)CCCC2	none
Cc1cccc(-n2c(O)c(C=Nc3ccc(Br)cn3)c(=O)[nH]c2=O)c1	none
Cc1nc2c(=O)n(C)c(=O)nc-2n(C)n1	Cdc42 wt GTP 77
COCCOC(=O)c1c(C)n(C)c2ccc(OC(=O)N(C)C)cc12	none
Cc1ccc(-n2c(O)c(/C=N/c3ncc(Br)cc3Br)c(=O)[nH]c2=O)cc1	Rac1 wt modul 123.0[activator]

Screens (PubChem)
